Out of some 320,000 compounds screened, about 22,000 (6.9%) were called active. A call without a number means that no potency is given here. Not shown: some 27% with an inconclusive outcome. The call rests on the fitted dose curve; in most records, active means well fitted inhibition curve with a large enough effect; inconclusive means small, poorly fitted or top-dose-only effect, or another doubt; inactive means no such curve, though single readings can be large or run the other way. This excerpt belongs to a sample that is enriched for actives.
Test: Primary qHTS for delayed death inhibitors of the malarial parasite plastid, 96 hour incubation
Settings: P. falciparum luciferase reporter growth; series mostly up to 28.7 µM
Excerpt: The goal of this screen is to discover new antimalarial compounds that act by inhibiting the development of the apicoplast in the malarial parasite Plasmodium falciparum. The biochemical processes that make this organelle essential for erythrocytic stage parasites are not well understood. However, antibiotics such as azithromycin and tetracycline, which target the apicoplast translational machinery, have a potent antimalarial effect.
We have developed a cell-based assay that measures parasite growth based on the expression of an integrated copy of a firefly luciferase reporter. To detect small molecules that cause this "delayed death" phenotype, erythrocytes infected with the luciferase-expressing parasites were incubated with compounds for either one or two generations, corresponding to 48 and 96 hours, respectively. Compounds that inhibit parasite growth in the second generation, but not the first, should be enriched in antimalarials that target the apicoplast. Growth inhibition is detected by a decrease in luciferase activity.
Assay Provider: David Fidock and Eric Ekland, Columbia University
Keywords: NIH Roadmap, MLPCN, MLI, MLSMR, qHTS, NCGC, qHTS, malaria, luciferase, viability
Four microliters of infected erythrocytes (2% hematocrit, 0.05% parasitemia final concentration) in culture medium were dispensed and the plates incubated for 96 hours at 37 C in 5% CO2. Two microliters of luciferase detection reagent was added and luminescence was detected by a ViewLux (PerkinElmer) reader.
For `COc1ccccc1CN1CC(C(=O)NCCc2cn[nH]c2)CCC1=O` (stereo not drawn), the Potency was “inactive”. For `CCOc1ccc(CCNC(=O)COC(=O)CCS(=O)(=O)c2ccc(C)cc2)cc1OCC`, the Potency was “inactive”. In the case of `Oc1ccccc1C1=NN(c2ccccc2)C(c2ccccc2)C1` (stereo not drawn), the Potency was 1.65 µM (active). In the case of `CCOC(=O)N1CCN(S(=O)(=O)c2ccc(OC)cc2)CC1`, the Potency was “inactive”. For `C/C(=N\N=C(N)N)c1ccc(Cl)cc1`, the Potency was 4.15 µM (active). In the case of `CN(NC(=O)c1ccccc1F)c1nc(C(F)(F)F)nc2ccccc12`, the Potency was 11.7 µM (active). For `Cc1cccc(NC(=O)c2nnn(-c3cccc(C(F)(F)F)c3)c2N)c1`, the Potency was 5.86 µM (active). For `O=C(O)CC/C(=C\c1cc2c(cc1Br)OCO2)c1nc2ccccc2s1`, the Potency was “inactive”. In the case of `O=C(Nc1ccccc1Cl)Nc1cccc2cccnc12`, the Potency was “inactive”. In the case of `O=C(NC1CCCCCCC1)c1cccs1`, the Potency was “inactive”. With `COc1ccc(NC(=S)Nc2ccccc2Cl)cn1` the Potency was “inactive”. With `O=C(c1cccc(-n2cccc2)c1)N1CCN(S(=O)(=O)c2ccc(F)cc2)CC1` the Potency was “inactive”. With `CC(C)C(=O)N1CC(=O)Nc2ccc(F)cc2C1c1ccc(F)cc1` (stereo not drawn) the Potency was “inactive”. With `COc1ccc(S(=O)(=O)N2CCCCC2)cc1Br` the Potency was “inactive”. For `COc1ccc(CN2CCC(n3nccc3NC(=O)CCCc3ccccc3)CC2)cc1C`, the Potency was “inactive”. With `O=C(NCCN1CCOCC1)/C(=C/c1ccc(F)cc1)NC(=O)c1ccccc1` the Potency was “inactive”. With `COc1cc(/C=C2\CCCc3c2nc2ccccc2c3C(=O)O)cc(Cl)c1O` the Potency was “inactive”. For `Cc1nn(CCOc2ccc(Br)cc2)c(C)c1[N+](=O)[O-]`, the Potency was 13.1 µM (active). With `Cc1cc(=O)cc(C)n1-c1ccc(Cl)c(Cl)c1` the Potency was “inactive”. In the case of `O=C(c1ccccc1)N1CCN(C(=O)N2CCCCC2)CC1`, the Potency was “inactive”. With `O=C(O)CCCC(=O)Nc1ccc(Oc2cccc(C(F)(F)F)c2)nc1` the Potency was “inactive”. With `COc1cccc(-c2ccc3c(c2)S(=O)(=O)c2cccc(C(=O)O)c2C3=O)c1OC` the Potency was “inactive”. In the case of `Cc1cc(N2CCN(Cc3ccc4c(c3)OCO4)CC2)n2ncnc2n1`, the Potency was “inactive”. For `N#Cc1c(-c2ccc(F)cc2)nc(-c2ccccc2)[nH]c1=O`, the Potency was “inactive”. For `Cc1ncoc1C(=O)NCCC(c1ccccc1)c1ccccc1`, the Potency was “inactive”. With `CCCOc1ccc(Cc2c(O)nc(SC)[nH]c2=O)cc1C` the Potency was “inactive”. In the case of `O=C(NC1CCN(Cc2ccccc2)CC1)c1c(F)cccc1F`, the Potency was “inactive”. In the case of `COC(=O)c1ccc(COC(=O)CNC(=O)c2cccc(OC)c2)o1`, the Potency was “inactive”.
Potency means the concentration at half of the fitted maximal effect.
